According to PubChem BioAssay AID1159580 (chemical genetic matrix, 2015):
“And” between values parts separate entries of the source, which are not always exact repeats. Identical values can stand only once. Out of some 5,500 compounds screened, about 2,000 (36%) were called active. Inconclusive results (about 18%) are left out. Cut-off read from the data, not from the text of the source: active = normalized growth mostly below about 0.91 (no sharp cut-off); inconclusive = no clear call, values can overlap the other calls; inactive = mostly above about 0.92. This is one part of the list.

Assay: chemical genetic growth profiling, strain panel (AID 1159580);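 note: tested at 20 µM; growth read once vehicle control cultures reached saturation at 30 °C; 1 = growth at the plate median or of vehicle wells; lower values mean less growth of the strain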
Settings: S. cerevisiae deletion strains, growth OD

Measured: normalized growth

CCN(CC)CCOc1ccc2c(c1)C(=O)c1cc(OCCN(CC)CC)ccc1-2
inactive: locus YAL013W, strain DEP1, stronger effect = lower value 1 | locus YAL021C, strain ccr4, stronger effect = lower value 0.962 | locus YAL026C, strain drs2, stronger effect = lower value 0.984 | locus YAL030W, strain snc1, stronger effect = lower value 1 | locus YBL061C, strain skt5, stronger effect = lower value 0.993 | locus YBR009C, strain hhf1, stronger effect = lower value 0.993 | locus YBR021W, strain FUR4, stronger effect = lower value 1.06 | locus YBR023C, strain chs3, stronger effect = lower value 0.98 | locus YBR171W, strain sec66, stronger effect = lower value 0.979 | locus YBR229C, strain ROT2, stronger effect = lower value 1 | locus YBR231C, strain swc5, stronger effect = lower value 0.974 | locus YBR279W, strain paf1, stronger effect = lower value 0.981 | locus YCL011C, strain gbp2, stronger effect = lower value 0.977 | locus YCL016C, strain dcc1, stronger effect = lower value 0.973 | locus YCL029C, strain bik1, stronger effect = lower value 0.975 | locus YCL061C, strain MRC1, stronger effect = lower value 0.981 | locus YCL069W, strain vba3, stronger effect = lower value 0.996 | locus YCR088W, strain abp1, stronger effect = lower value 0.984 | locus YDL005C, strain med2, stronger effect = lower value 0.966 | locus YDL035C, strain GPR1, stronger effect = lower value 0.991 | locus YDL040C, strain nat1, stronger effect = lower value 0.986 | locus YDL074C, strain BRE1, stronger effect = lower value 0.998 | locus YDL101C, strain DUN1, stronger effect = lower value 0.987 | locus YDL134C, strain PPH21, stronger effect = lower value 0.994 | locus YDL185W, strain tfp1, stronger effect = lower value 0.947 | locus YDL192W, strain arf1, stronger effect = lower value 0.984 | locus YDR001C, strain nth1, stronger effect = lower value 0.979 | locus YDR069C, strain doa4, stronger effect = lower value 0.96 | locus YDR101C, strain arx1, stronger effect = lower value 0.991 | locus YDR137W, strain rgp1, stronger effect = lower value 0.998 | locus YDR150W, strain NUM1, stronger effect = lower value 0.973 | locus YDR159W, strain sac3, stronger effect = lower value 1 | locus YDR162C, strain NBP2, stronger effect = lower value 1.02 | locus YDR195W, strain ref2 0.96 | locus YDR297W, strain sur2, stronger effect = lower value 0.997 | locus YDR318W, strain mcm21, stronger effect = lower value 0.98 | locus YDR334W, strain swr1, stronger effect = lower value 0.975 | locus YDR335W, strain msn5, stronger effect = lower value 0.989 | locus YDR388W, stronger effect = lower value 0.983 | locus YDR392W, strain spt3, stronger effect = lower value 0.807 | locus YDR502C, strain sam2, stronger effect = lower value 0.99 | locus YEL003W, strain gim4, stronger effect = lower value 0.99 | locus YEL037C, strain rad23, stronger effect = lower value 0.994 | locus YEL061C, strain CIN8 (second series), stronger effect = lower value 0.986 | locus YEL061C, strain CIN8, stronger effect = lower value 0.997 | locus YER015W, strain faa2, stronger effect = lower value 0.991 | locus YER016W, strain bim1, stronger effect = lower value 0.957 | locus YER110C, stronger effect = lower value 0.962 | locus YER111C, strain swi4, stronger effect = lower value 0.971 | locus YER155C, strain BEM2 (second series), stronger effect = lower value 0.937 | locus YER155C, strain BEM2, stronger effect = lower value 1 | locus YER167W, strain BCK2, stronger effect = lower value 0.982 | locus YFR010W, strain ubp6, stronger effect = lower value 0.992 | locus YGL078C, strain dbp3, stronger effect = lower value 0.98 | locus YGL086W, strain mad1, stronger effect = lower value 0.993 | locus YGL167C, strain pmr1, stronger effect = lower value 0.982 | locus YGL173C, strain kem1, stronger effect = lower value 0.978 | locus YGL227W, strain vid30, stronger effect = lower value 0.978 | locus YGL240W, strain doc1, stronger effect = lower value 0.983 | locus YGL248W, strain PDE1, stronger effect = lower value 1 | locus YGL253W, strain hxk2, stronger effect = lower value 0.983 | locus YGR078C, strain PAC10, stronger effect = lower value 0.996 | locus YGR135W, strain pre9, stronger effect = lower value 1.02 | locus YGR229C, strain SMI1, stronger effect = lower value 1.04 | locus YGR252W, strain gcn5, stronger effect = lower value 0.99 | locus YHR013C, strain ard1, stronger effect = lower value 0.933 | locus YHR027C, strain rpn1, stronger effect = lower value 0.979 | locus YHR030C, strain SLT2, stronger effect = lower value 0.977 and 0.988 | locus YHR079C, strain IRE1 (second series), stronger effect = lower value 0.989 | locus YHR079C, strain IRE1, stronger effect = lower value 0.977 | locus YHR094C, strain hxt1, stronger effect = lower value 0.972 | locus YHR129C, strain ARP1, stronger effect = lower value 0.998 | locus YHR142W, strain chs7, stronger effect = lower value 0.99 | locus YHR200W, strain rpn10, stronger effect = lower value 0.98 | locus YIL066C, strain RNR3, stronger effect = lower value 0.99 | locus YIL073C, strain SPO22, stronger effect = lower value 0.948 | locus YIL125W, strain kgd1, stronger effect = lower value 0.981 | locus YIR030C, strain dcg1, stronger effect = lower value 0.991 | locus YJL092W, strain hpr5, stronger effect = lower value 0.987 | locus YJL095W, strain BCK1 (second series), stronger effect = lower value 0.983 | locus YJL095W, strain BCK1, stronger effect = lower value 1 and 0.986 | locus YJL115W, strain asf1, stronger effect = lower value 0.98 | locus YJL129C, strain trk1, stronger effect = lower value 0.974 | locus YJL134W, strain LCB3, stronger effect = lower value 0.989 | locus YJL154C, strain vps35, stronger effect = lower value 0.979 | locus YJL164C, strain tpk1, stronger effect = lower value 0.993 | locus YJL166W, strain qcr8, stronger effect = lower value 0.984 | locus YJL168C, strain set2, stronger effect = lower value 0.983 | locus YJL187C, strain SWE1 (second series), stronger effect = lower value 0.983 | locus YJL187C, strain SWE1, stronger effect = lower value 0.981 | locus YJR043C, strain POL32, stronger effect = lower value 1.01 | locus YJR066W, strain TOR1, stronger effect = lower value 0.965
